# Test results from ChEMBL document CHEMBL1961873, “Compounds: GSK PKIS; Assays: Nanosyn kinase panel” (2012).
# Values joined by “and” are separate entries in the source; they are usually repeats but may differ in a detail not shown here. Identical values can stand only once.
# Columns and labels:
# [1] = biological target: Fibroblast growth factor receptor 4 (Homo sapiens) (UniProt P22455); details: at 1 µM;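 further: reported figure is the averaged percent inhibition of FGFR4, from the GSK PKIS kinase screening panel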
# Fibroblast growth factor receptor 4 (Homo sapiens), sequence (P22455 22-802 limits assumed): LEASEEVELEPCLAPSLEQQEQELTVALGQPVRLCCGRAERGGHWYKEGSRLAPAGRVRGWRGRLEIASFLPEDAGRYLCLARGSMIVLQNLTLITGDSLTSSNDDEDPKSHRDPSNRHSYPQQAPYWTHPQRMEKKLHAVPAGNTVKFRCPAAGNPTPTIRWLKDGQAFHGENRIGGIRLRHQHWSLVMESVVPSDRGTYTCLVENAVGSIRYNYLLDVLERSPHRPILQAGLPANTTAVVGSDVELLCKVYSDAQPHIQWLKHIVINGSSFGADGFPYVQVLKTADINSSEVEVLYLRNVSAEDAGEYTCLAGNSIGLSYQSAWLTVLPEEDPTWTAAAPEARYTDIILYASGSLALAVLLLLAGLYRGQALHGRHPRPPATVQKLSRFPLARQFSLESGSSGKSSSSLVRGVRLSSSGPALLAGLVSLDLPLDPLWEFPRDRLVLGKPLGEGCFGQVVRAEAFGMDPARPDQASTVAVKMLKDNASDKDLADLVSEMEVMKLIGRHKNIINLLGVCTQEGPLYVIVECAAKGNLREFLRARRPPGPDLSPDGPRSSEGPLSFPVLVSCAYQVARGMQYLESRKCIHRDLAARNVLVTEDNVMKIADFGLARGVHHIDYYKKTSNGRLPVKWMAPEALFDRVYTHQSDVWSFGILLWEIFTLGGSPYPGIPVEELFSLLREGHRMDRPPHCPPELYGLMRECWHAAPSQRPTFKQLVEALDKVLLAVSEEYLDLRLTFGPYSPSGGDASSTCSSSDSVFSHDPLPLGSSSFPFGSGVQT
# [2] = biological target: Tyrosine-protein kinase Fgr (Homo sapiens) (UniProt P09769); details: at 0.1 µM
# Tyrosine-protein kinase Fgr (Homo sapiens), sequence (P09769 2-529 limits assumed): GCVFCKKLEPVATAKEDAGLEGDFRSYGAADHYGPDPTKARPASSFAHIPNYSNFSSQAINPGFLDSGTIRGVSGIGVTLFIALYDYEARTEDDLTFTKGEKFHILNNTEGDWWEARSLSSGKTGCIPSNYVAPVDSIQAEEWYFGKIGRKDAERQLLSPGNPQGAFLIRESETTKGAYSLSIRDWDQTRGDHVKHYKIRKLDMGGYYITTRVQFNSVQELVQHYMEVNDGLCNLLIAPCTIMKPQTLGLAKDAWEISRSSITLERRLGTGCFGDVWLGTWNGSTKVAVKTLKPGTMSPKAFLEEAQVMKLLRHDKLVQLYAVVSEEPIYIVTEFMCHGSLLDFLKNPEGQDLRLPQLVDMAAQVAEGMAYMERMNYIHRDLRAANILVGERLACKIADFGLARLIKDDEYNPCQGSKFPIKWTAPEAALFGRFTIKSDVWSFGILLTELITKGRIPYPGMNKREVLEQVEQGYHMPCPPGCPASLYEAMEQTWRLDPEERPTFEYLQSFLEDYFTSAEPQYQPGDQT
# [3] = biological target: Tyrosine-protein kinase Fgr (Homo sapiens) (UniProt P09769); details: at 1 µM
# [4] = biological target: Vascular endothelial growth factor receptor 1 (Homo sapiens) (UniProt P17948); details: at 0.1 µM
# Vascular endothelial growth factor receptor 1 (Homo sapiens), sequence (P17948 whole entry): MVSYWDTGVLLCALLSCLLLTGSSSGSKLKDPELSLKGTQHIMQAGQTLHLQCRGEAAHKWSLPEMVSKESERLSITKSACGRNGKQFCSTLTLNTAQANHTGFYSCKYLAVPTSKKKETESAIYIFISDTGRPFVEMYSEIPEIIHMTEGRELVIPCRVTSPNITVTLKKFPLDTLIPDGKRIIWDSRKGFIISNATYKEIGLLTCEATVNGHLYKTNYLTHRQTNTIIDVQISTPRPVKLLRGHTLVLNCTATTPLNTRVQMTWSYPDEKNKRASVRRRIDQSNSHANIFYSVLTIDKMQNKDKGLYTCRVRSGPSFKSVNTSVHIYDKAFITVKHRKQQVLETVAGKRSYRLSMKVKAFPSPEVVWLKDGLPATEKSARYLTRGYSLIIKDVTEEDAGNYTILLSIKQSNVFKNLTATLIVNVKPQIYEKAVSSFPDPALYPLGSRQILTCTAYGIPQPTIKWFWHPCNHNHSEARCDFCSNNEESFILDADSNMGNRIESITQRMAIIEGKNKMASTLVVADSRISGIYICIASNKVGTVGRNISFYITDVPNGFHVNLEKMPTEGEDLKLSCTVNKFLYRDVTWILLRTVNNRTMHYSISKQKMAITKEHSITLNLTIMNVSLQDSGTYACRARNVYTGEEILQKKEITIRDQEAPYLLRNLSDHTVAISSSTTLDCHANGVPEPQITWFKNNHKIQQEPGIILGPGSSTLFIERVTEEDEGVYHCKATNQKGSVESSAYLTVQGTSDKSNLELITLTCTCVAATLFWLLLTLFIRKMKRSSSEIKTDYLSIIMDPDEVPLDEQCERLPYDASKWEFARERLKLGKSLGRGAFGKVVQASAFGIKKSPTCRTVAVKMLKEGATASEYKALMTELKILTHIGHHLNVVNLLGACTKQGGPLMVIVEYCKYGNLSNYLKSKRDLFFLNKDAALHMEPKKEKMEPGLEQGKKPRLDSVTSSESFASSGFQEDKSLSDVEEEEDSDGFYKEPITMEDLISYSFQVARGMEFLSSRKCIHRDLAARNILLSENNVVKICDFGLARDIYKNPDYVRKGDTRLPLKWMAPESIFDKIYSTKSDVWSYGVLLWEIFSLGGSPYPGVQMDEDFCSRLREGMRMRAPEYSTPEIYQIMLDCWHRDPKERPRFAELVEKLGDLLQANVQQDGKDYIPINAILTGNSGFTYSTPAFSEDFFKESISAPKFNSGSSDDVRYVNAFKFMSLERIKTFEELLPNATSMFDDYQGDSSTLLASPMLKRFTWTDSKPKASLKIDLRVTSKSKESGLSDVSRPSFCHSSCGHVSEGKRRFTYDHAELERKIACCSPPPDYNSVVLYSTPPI
# [5] = biological target: Vascular endothelial growth factor receptor 1 (Homo sapiens) (UniProt P17948); details: at 1 µM
# [6] = biological target: Receptor-type tyrosine-protein kinase FLT3 (Homo sapiens) (UniProt P36888); details: at 0.1 µM
# [7] = biological target: Receptor-type tyrosine-protein kinase FLT3 (Homo sapiens) (UniProt P36888); details: at 1 µM
# [8] = test system: T1, Receptor-type tyrosine-protein kinase FLT3 (Homo sapiens), P36888 [D835Y]; details: at 0.1 µM
# T1 sequence (whole entry): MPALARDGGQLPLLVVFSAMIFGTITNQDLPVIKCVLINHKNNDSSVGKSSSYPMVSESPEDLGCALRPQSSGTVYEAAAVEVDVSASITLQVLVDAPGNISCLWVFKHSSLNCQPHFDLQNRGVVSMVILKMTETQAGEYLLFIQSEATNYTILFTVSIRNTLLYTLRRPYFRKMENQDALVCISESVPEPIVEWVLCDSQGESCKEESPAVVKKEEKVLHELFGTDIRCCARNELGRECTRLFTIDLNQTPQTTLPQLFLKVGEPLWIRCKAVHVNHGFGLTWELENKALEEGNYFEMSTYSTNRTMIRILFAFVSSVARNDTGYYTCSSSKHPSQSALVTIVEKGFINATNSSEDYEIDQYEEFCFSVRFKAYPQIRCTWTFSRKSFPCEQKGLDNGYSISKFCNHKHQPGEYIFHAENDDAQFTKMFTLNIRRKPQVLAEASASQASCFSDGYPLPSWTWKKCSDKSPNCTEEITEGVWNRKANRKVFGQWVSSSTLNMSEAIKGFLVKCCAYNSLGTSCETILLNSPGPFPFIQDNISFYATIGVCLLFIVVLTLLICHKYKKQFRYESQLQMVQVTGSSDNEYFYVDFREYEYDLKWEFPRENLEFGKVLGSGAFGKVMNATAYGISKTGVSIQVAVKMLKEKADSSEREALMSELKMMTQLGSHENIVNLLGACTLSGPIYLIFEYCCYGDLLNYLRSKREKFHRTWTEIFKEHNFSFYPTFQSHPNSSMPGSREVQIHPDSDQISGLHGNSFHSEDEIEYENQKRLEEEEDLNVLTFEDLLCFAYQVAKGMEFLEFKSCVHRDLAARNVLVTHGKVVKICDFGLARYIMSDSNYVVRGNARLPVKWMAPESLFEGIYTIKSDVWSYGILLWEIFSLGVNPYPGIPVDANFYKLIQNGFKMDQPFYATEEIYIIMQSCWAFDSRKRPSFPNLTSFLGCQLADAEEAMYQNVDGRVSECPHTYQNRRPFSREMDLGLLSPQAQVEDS
# [9] = biological target: Non-receptor tyrosine-protein kinase TYK2 (Homo sapiens) (UniProt P29597); details: at 1 µM;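 further: values are mean percent inhibition of TYK2 kinase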
# Non-receptor tyrosine-protein kinase TYK2 (Homo sapiens), sequence (P29597 whole entry): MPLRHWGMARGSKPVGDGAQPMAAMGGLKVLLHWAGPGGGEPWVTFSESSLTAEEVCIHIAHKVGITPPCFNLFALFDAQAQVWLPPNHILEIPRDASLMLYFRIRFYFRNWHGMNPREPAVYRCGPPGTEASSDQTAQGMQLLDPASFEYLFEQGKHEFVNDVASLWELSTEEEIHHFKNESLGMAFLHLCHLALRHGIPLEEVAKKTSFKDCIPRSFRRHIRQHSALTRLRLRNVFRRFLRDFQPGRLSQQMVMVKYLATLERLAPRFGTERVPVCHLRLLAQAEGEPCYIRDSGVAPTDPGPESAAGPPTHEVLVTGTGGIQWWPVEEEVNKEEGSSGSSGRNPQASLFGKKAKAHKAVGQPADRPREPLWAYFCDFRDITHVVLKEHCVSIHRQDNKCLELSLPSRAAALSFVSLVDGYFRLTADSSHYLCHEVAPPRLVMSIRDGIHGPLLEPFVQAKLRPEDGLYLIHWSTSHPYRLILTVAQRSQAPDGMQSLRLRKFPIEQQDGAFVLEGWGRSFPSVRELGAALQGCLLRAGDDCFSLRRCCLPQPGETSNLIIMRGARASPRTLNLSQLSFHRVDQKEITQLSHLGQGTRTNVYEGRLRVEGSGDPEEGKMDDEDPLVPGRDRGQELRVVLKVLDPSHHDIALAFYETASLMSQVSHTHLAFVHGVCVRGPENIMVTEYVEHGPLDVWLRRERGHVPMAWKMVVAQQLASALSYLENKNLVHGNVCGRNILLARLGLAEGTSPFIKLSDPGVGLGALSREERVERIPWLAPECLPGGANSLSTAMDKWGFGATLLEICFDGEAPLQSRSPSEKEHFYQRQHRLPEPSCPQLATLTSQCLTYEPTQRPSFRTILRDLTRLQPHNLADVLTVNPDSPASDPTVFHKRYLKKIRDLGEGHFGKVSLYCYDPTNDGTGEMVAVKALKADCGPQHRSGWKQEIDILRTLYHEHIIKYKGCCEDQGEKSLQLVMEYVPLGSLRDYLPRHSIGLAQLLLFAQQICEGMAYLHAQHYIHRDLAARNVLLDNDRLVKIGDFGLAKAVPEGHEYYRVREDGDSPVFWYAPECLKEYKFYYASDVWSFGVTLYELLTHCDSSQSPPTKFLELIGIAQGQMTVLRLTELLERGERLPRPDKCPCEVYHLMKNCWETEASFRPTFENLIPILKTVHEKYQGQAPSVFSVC
# [10] = biological target: T2, Tyrosine-protein kinase receptor TYRO3 (Homo sapiens) (UniProt Q06418); details: at 0.1 µM;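 further: reported percentages are averaged inhibition values of TYRO3 kinase activity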
# T2 sequence (whole entry): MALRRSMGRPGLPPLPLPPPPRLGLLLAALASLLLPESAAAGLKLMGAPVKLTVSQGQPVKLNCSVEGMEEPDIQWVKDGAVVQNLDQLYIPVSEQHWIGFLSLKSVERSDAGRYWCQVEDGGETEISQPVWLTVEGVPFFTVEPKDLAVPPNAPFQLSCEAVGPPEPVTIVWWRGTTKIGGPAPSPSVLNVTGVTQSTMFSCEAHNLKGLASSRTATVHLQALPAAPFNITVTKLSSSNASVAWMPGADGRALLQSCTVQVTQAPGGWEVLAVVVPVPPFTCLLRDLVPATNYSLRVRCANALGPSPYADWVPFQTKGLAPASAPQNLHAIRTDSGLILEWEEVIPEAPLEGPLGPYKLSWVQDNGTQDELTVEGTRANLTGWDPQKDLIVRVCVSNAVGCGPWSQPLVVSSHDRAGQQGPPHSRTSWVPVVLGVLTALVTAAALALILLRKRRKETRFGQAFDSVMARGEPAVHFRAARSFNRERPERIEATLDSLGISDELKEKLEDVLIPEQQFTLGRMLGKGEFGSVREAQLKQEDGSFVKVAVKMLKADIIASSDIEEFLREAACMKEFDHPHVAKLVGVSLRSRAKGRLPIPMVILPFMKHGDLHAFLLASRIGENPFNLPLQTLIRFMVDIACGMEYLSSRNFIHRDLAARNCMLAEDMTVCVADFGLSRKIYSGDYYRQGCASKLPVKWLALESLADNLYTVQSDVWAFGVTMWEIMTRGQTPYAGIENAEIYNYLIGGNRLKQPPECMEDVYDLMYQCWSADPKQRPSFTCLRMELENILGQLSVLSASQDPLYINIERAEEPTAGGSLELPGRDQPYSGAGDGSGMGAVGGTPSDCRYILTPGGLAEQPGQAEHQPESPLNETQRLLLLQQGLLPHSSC
SMILES,inhibition [1],inhibition [2],inhibition [3],inhibition [4],inhibition [5],inhibition [6],inhibition [7],inhibition [8],inhibition [9],inhibition [10]
COc1ccc(Nc2ncc(-c3ccccc3)o2)cc1OC,1.3%,3.96%,31.4%,6.85%,23.6%,76.6%,89.4%,15.2%,5.03%,0.14%
CN(c1ccc(NC(=O)NCCN2CCOCC2)cc1)c1ccnc(Nc2ccc(CS(C)(=O)=O)cc2)n1,1.61%,3.44%,11.3%,13.6%,30.7%,56.4%,83.7%,8.58%,-0.59%,3.48%
Cc1cc(O)cc(C)c1/C=C/c1cncc(C(N)=O)c1,0.95%,5.81%,38.1%,1.23%,4.11%,1.9%,2.11%,-5.07%,-0.58%,2.41%
CC1(C)CC(n2cnc(-c3ccc(F)cc3)c2-c2ccnc(N)n2)CC(C)(C)N1,2.01%,0.26%,3.54%,1.16%,1.59%,0.9%,-0.24%,2.51%,0.03%,0.59%
CCS(=O)(=O)c1ccc(OC)c(Nc2ncc(-c3cccc(C(C)=O)c3)o2)c1,3.95%,13.2%,44.4%,3.88%,17.2%,19.1%,69.8%,55.7%,-1.19%,5.67%
OCCCNc1nccc(-c2c(-c3ccc(F)cc3)nn3cc(C(F)(F)F)ccc23)n1,0.98%,2.9%,8.24%,1.4%,3.41%,1.66%,3.11%,-1.23%,-1.77%,1.9%
COc1cccc(-n2ncc3c(N/N=C/c4ccc(C(=O)NCCN(C)C)cc4)ncnc32)c1,4.18%,47.4%,82.1%,8.45%,37.3%,14%,54.9%,30.8%,5.84%,16.6%
CC1=C(C(=O)Nc2ccc3[nH]nc(C)c3c2)C(c2ccc(C(F)(F)F)cc2)CC(=O)N1 (stereo not given),2.06%,1.2%,3.75%,1.04%,5.46%,-0.53%,3.38%,0.37%,37.5%,2.07%
COc1cc(Nc2ncc(-c3ccccc3)o2)cc(OC)c1,-0.29%,5.71%,30.2%,4.69%,18.8%,71.8%,90.5%,5.63%,-1.72%,2.81%
c1ccc(-c2n[nH]cc2-c2ccnc(-c3ccc(OCCn4ccnc4)cc3)c2)nc1,4.5%,0.78%,2.78%,5.66%,29.5%,-0.04%,2.15%,2.71%,-0.27%,1.13%
O=C(O[C@H]1CN[C@H](C#Cc2cc3ncnc(Nc4ccc5c(ccn5Cc5cc(F)ccc5F)c4)c3s2)C1)N1CCOCC1,1.82%,2.14%,2.6%,0.98%,-0.89%,1.02%,2.83%,-5.8%,-1.34%,2.07%
Nc1ncnc2occ(-c3ccc(NC(=O)Nc4cc(C(F)(F)F)ccc4F)cc3)c12,16.7% and 10%,3.04% and 0.42%,24.4% and 11.4%,37.5% and 26.9%,84.5% and 74.3%,65.9% and 59.9%,89.1% and 89.5%,18% and 5.3%,-7.38% and 0.28%,5.11% and -0.01%
N#Cc1ccc2c(-c3ccnc(NC4CC4)n3)c(-c3ccc(F)cc3)nn2c1,-0.59%,1.68%,1.53%,1.23%,3.07%,0.32%,-2.7%,-5.78%,-2.44%,-1.24%
CNC(=O)c1cncc(/C=C/c2ccccc2C)c1,-0.62%,5.41%,9.23%,1.31%,0.49%,1.85%,1.3%,-2.2%,-3.23%,3.13%
CC(C)c1ccc(-c2cc(-c3c[nH]nc3-c3ccccn3)ccn2)cc1,0.16%,0.18%,1.8%,0.29%,6.12%,-2.11%,2.26%,1.43%,-0.96%,1.06%
FC(F)(F)CNc1nccc(-c2cnn3ncccc23)n1,-0.36%,2.09%,3.01%,-0.04%,0.56%,0.41%,-1.47%,-2.63%,-2.6%,0.93%
